# In PubChem BioAssay (NCATS):
# Several values for one entry are separate records, joined by “and”; a condition that tells them apart may be missing. Identical values can stand only once. Records with an inconclusive call do not appear. A call without a number means that no potency is given here. Activity calls are given as the source filed them. Unless noted, calls follow the shape of the dose curve; as a rule, active = well fitted curve in the direction sought with a large enough effect; inconclusive = small, poorly fitted or top-dose-only effect, or another doubt; inactive = no such curve, though single readings can be large; an effect the other way counts as inactive or inconclusive.
# What was measured:
# [1] = qHTS Assay for Lipid Storage Modulators (AID 1519; calls by dose curve; also: potency is read from the fitted curve at half-maximal effect); settings: Drosophila S3 cells, BODIPY lipid droplet/cell ratio, laser cytometry, cells loaded with oleic acid
# Method in brief: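 Cells seeded at 5,000 per well were treated with compounds over a concentration series and loaded with oleic acid (400 uM, as added). Lipid droplet fluorescence (488 nm excitation, 500-530 nm channel) was read by laser-scanning cytometry and normalized to 20 uM Triacsin C.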
# [2] = Validation of Assay for Modulators of Lamin A Splicing (AID 1459; active = well fitted curve in the direction sought with a large enough effect in the signal ratio; the % refers to the signal ratio;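 also: cells exposed to compound for two days before reading; ratio rise marks activators and ratio drop marks inhibitors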)
# Method in brief: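 Splicing correction read as GFP (500-530 nm) over DsRed2 (575-640 nm) object intensity after 48 h compound exposure of reporter HeLa S3 clones (600 cells/well, 2% FBS medium); ancitabine and cycloheximide titrations, 0.5% DMSO as vehicle.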
# [3] = Counterscreen for APE1 Inhibitors: Fluorescent Dye Displacement Validation Assay (AID 1707)
# Method in brief: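 Loss of Thiazole Orange fluorescence marks promiscuous DNA binders. The dye (250 nM) is mixed with 50 nM abasic-site dsDNA in pH7.5 Tris buffer containing MgCl2, then compounds are added and emission is read once.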
# [4] = molecular target: Endonuclease 4 (Escherichia coli (strain K12)) (UniProt P0A6C1); test: Counterscreen for APE1 Inhibitors: qHTS Validation Assay for Inhibitors of Endonuclease IV (AID 1708); also: potency is read from the fitted curve at half-maximal effect
# Method in brief: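 Conditions: 2 nM enzyme, 50 nM TAMRA/BHQ-2 substrate, pH 7.5 Tris buffer with 2 mM MgCl2, RT. Compound preincubation 15 min; readout three fluorescence reads 60 s apart, third-minus-first.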
# [5] = qHTS for differential inhibitors of proliferation of Plasmodium falciparum line 7G8 (AID 1815);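 also: parasite growth measured after three days of incubation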; also: potency is read from the fitted curve at half-maximal effect
# [6] = qHTS for differential inhibitors of proliferation of Plasmodium falciparum line GB4 (AID 1816); settings: Potency: Plasmodium falciparum GB4 proliferation inhibition;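 also: parasite growth measured after 72 h incubation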; also: potency is read from the fitted curve at half-maximal effect
# [7] = qHTS for differential inhibitors of proliferation of Plasmodium falciparum line 3D7 (AID 1876); also: potency is read from the fitted curve at half-maximal effect
# [8] = qHTS for differential inhibitors of proliferation of Plasmodium falciparum line D10 (AID 1877);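 also: parasites grown with compound for 72 h before DNA staining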; also: potency is read from the fitted curve at half-maximal effect
# [9] = molecular target: DNA repair nuclease/redox regulator APEX1 (Homo sapiens) (UniProt P27695); test: qHTS Validation Assay for Inhibitors of the Human Apurinic/apyrimidinic Endonuclease 1 (APE1) (AID 1705;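 also: TAMRA fluorescence gain over two minutes as APE1 cuts a quenched THF abasic duplex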)
# Sequence of DNA repair nuclease/redox regulator APEX1 (Homo sapiens) (P27695 whole entry, looked up): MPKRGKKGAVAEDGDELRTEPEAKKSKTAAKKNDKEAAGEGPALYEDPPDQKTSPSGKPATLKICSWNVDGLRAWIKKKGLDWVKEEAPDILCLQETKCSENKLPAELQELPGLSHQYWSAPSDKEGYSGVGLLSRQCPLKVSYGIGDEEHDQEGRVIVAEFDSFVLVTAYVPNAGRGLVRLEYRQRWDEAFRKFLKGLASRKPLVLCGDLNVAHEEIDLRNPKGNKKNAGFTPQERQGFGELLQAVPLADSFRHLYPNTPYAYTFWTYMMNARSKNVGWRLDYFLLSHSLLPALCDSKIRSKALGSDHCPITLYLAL
# Method in brief: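 Activity read as rising fluorescence (598 nm emission, 525 nm excitation) from incision of a TAMRA/BHQ-2 duplex carrying a THF abasic site (50 nM). Compound and enzyme sat 15 min at RT before substrate start; signal change between first and third 60-s reads.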
# [10] = molecular target: Alpha-galactosidase (Coffea arabica) (UniProt Q42656); test: Counterscreen for Glucocerebrosidase Inhibitors: qHTS Assay for Coffee Bean alpha-Galactosidase at pH 5.9 (AID 998)
# Sequence of Alpha-galactosidase (Coffea arabica) (Q42656 whole entry, looked up): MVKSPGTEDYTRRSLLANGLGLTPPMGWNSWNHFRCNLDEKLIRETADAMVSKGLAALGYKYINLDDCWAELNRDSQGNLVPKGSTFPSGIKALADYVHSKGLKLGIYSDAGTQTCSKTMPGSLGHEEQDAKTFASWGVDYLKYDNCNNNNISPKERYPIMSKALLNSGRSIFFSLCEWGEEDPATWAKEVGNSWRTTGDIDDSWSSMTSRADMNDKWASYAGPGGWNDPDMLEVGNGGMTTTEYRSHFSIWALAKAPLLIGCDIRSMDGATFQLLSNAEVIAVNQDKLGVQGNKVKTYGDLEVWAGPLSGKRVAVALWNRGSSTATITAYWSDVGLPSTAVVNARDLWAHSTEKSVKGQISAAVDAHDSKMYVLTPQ
# Method in brief: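 Enzyme 2 nM + cpd (0.7 nM–77 uM titration) + 4-MU-alpha-Gal 80 uM, pH 5.9 citrate/Tween-20, RT 20 min, NaOH/glycine stop pH 10, fluor 365/440. Normalized to no-enzyme and full-activity controls; Hill-fit AC50.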
# [11] = measured here: cell count channel max response
# [12] = measured here: lipid channel max response
smiles,measurement,setting,value
COc1ccc(C(c2ccc(OC)cc2)C(Cl)(Cl)Cl)cc1,"activity change, negative = inhibition",[1]; at 57.5 µM (top of the series),6.03% (inactive)
same,max response,[1]; [11],12.8%
same,max response,[1]; [12],30.2%
COC(=O)[C@@H](N)CCCN=C(N)N[N+](=O)[O-],"activity change, negative = inhibition",[1]; at 57.5 µM (top of the series),-4.08% (inactive)
same,max response,[1]; [11],-4.51%
same,max response,[1]; [12],-8.77%
O=c1cccc2n1CC1CNC[C@H]2C1,"activity change, negative = inhibition",[1]; at 25.7 µM (top of the series),-2.83% (inactive)
same,max response,[1]; [11],-1.29%
same,max response,[1]; [12],-2.58%
NC(CP(=O)(O)O)C(=O)O (stereo not drawn),outcome,[2],inactive
same,Potency,[3],inactive
same,Potency,[4],inactive
same,Potency,[5],inactive
same,Potency,[6],inactive
same,Potency,[7],inactive
same,Potency,[8],inactive
CC(=O)[C@H]1CCC2C3CC[C@H]4C[C@H](O)CC[C@]4(C)C3CC[C@@]21C (stereo partly drawn),"activity change, negative = inhibition",[1]; at 57.5 µM (top of the series),2.34% (inactive)
same,max response,[1]; [11],-20.4%
same,max response,[1]; [12],-15.9%
same,Potency,[9],inactive
same,Potency,[3],inactive
same,Potency,[4],inactive
same,Potency,[5],14.1 µM (active)
CN[C@@H](C)[C@H](O)c1ccccc1,"activity change, negative = inhibition",[1]; at 57.5 µM (top of the series),-15% (inactive)
same,max response,[1]; [11],-49.5%
same,max response,[1]; [12],-56.7%
same,Potency,[9],inactive
same,Potency,[3],inactive
same,Potency,[4],inactive
same,Potency,[5],12.6 µM (active)
same,Potency,[6],10 µM (active)
NCCS,outcome,[10],inactive
c1ccc(CCCN2CCN(CCOC(c3ccccc3)c3ccccc3)CC2)cc1,outcome,[10],inactive
same,Potency,[9],inactive
same,Potency,[3],inactive
same,Potency,[4],inactive
same,Potency,[5],4.47 µM (active)
same,Potency,[6],7.08 µM (active)
same,Potency,[7],11.2 µM (active)
same,Potency,[8],10 µM (active)
CCN(CC)CCNC(=O)c1ccc(NC(C)=O)cc1,outcome,[10],inactive
C#CC1(O)CCC2C3CCC4=CC(=O)CCC4(C)C3CCC21C (stereo not drawn),"activity change, negative = inhibition",[1]; at 57.5 µM (top of the series),2.45% (inactive)
same,max response,[1]; [11],10.4%
same,max response,[1]; [12],15.6%
NC1CC1c1ccccc1 (stereo not drawn),Potency,[9],inactive
same,Potency,[3],inactive
same,Potency,[4],inactive
same,Potency,[5],10 µM (active)
same,Potency,[6],10 µM (active)
CC[C@@]1(O)C(=O)OCc2c1cc1n(c2=O)Cc2cc3ccccc3nc2-1,outcome,[10],inactive
same,"activity change, negative = inhibition",[1]; at 57.5 µM (top of the series),-4.36% (inactive)
same,max response,[1]; [11],13.2%
same,max response,[1]; [12],8.88%
same,Potency,[9],inactive
same,Potency,[3],inactive
same,Potency,[4],inactive
same,Potency,[5],1.41 µM (active)
same,Potency,[6],0.794 µM (active)
same,Potency,[7],0.794 µM (active)
same,Potency,[8],1.12 µM (active)
CCn1cc(C(=O)O)c(=O)c2cc3c(cc21)OCO3,outcome,[10],inactive
O=C(O)CCCOc1ccc(Cl)cc1Cl,"activity change, negative = inhibition",[1]; at 57.5 µM (top of the series),4.8% (inactive)
same,max response,[1]; [11],15.4%
same,max response,[1]; [12],22.4%
Clc1ccc(C(c2ccc(Cl)cc2)n2cc[n+](CC(OCc3ccc(Cl)cc3Cl)c3ccc(Cl)cc3Cl)c2)cc1 (stereo not drawn),Potency,[9],inactive
same,Potency,[3],inactive
same,Potency,[4],31.6 µM (active)
same,Potency,[5],7.94 µM (active)
same,Potency,[6],7.08 µM (active)
same,Potency,[7],3.55 µM (active)
same,Potency,[8],7.08 µM (active)
C[C@]12C[C@H](O)[C@H]3[C@@H](CCC4=CC(=O)CC[C@@]43C)[C@@H]1CC[C@@H]2C(=O)CO,outcome,[10],inactive
CCOC(=O)C1=C[C@@]2(CC)CCCN3CCc4c(n1c1ccccc41)[C@H]32,outcome,[10],inactive
Cc1cccc(C#Cc2ccccc2)n1,outcome,[10],inactive
CCc1c(C)[nH]c2c1C(=O)C(CN1CCOCC1)CC2 (stereo not drawn),outcome,[10],inactive
CC(C)c1ccc2c(c1)c(SC(C)(C)C)c(CC(C)(C)C(=O)O)n2Cc1ccc(Cl)cc1,outcome,[10],inactive
NC(N)=NOCCC(N)C(=O)O (stereo not drawn),outcome,[10],inactive
same,"activity change, negative = inhibition",[1]; at 57.5 µM (top of the series),1.36% (inactive) and 1.85% (inactive)
same,max response,[1]; [11],3.95% and -21.7%
same,max response,[1]; [12],4.87% and -17.2%
same,Potency,[9],inactive
same,Potency,[3],inactive
same,Potency,[5],inactive
same,Potency,[6],inactive
same,Potency,[7],inactive
same,Potency,[8],inactive
Cc1cc(O)ccc1Cl,"activity change, negative = inhibition",[1]; at 57.5 µM (top of the series),8.09% (inactive)
same,max response,[1]; [11],-7.09%
same,max response,[1]; [12],5.53%
CC#C[C@]1(O)CC[C@H]2[C@@H]3CCC4=CC(=O)CCC4=C3[C@H](c3ccc(N(C)C)cc3)C[C@@]21C,outcome,[10],inactive
CC(=O)Oc1ccccc1C(=O)O,outcome,[10],inactive
Clc1cnc(Oc2ccc(Oc3ncc(Cl)cc3Cl)cc2)c(Cl)c1,outcome,[10],inactive
same,outcome,[2],inactive
same,Potency,[3],inactive
same,Potency,[4],inactive
same,Potency,[6],inactive
same,Potency,[7],inactive
same,Potency,[8],inactive
CS(=O)(=O)Nc1ccc([N+](=O)[O-])cc1Oc1ccccc1,outcome,[10],inactive
CC(C)(Sc1ccc(CCN(CCCCC2CCCCC2)C(=O)NC2CCCCC2)cc1)C(=O)O,outcome,[10],inactive
CCN1CCc2nc(N)oc2CC1,outcome,[10],inactive
CN[C@@H]1C[C@@H](c2ccc(Cl)c(Cl)c2)c2ccccc21,outcome,[10],inactive
same,Potency,[9],inactive
same,Potency,[3],inactive
same,Potency,[4],inactive
same,Potency,[7],12.6 µM (active)
Cc1nc(-c2ccc(-c3ccc(C(=O)N4CCc5cc6c(cc54)C4(CCN(C)CC4)CO6)cc3)c(C)c2)no1,outcome,[10],inactive
same,Potency,[9],inactive
same,Potency,[3],inactive
same,Potency,[4],inactive
same,Potency,[5],5.01 µM (active)
same,Potency,[6],11.2 µM (active)
same,Potency,[7],12.6 µM (active)
same,Potency,[8],11.2 µM (active)
CC[C@H](CO)Nc1nc(NCc2ccccc2)c2ncn(C(C)C)c2n1,Potency,[5],5.01 µM (active)
same,Potency,[6],6.31 µM (active)
same,Potency,[7],3.16 µM (active)
same,Potency,[8],10 µM (active)
CCCN(CCC)C1CCc2ccc(O)cc2C1 (stereo not drawn),outcome,[2],inactive
same,Potency,[9],inactive
same,Potency,[3],inactive
same,Potency,[5],8.91 µM (active)
same,Potency,[6],11.2 µM (active)
same,Potency,[8],10 µM (active)
CCCCCCCCCCCCCCCC[N+](C)(C)C,Potency,[1],11.2 µM (active)
same,max response,[1]; [11],-15.3%
same,max response,[1]; [12],-89.4%
CNCCc1ccc(O)c(O)c1,outcome,[10],inactive
same,Potency,[9],inactive
same,Potency,[3],inactive
same,Potency,[4],inactive
same,Potency,[6],8.91 µM (active)
same,Potency,[7],12.6 µM (active)
